Y pestis TopoI = inhibitors of Yersinia pestis topoisomerase I; Y. pestis Topo-I cleavage product accumulation, plate reader; activity, % at 10 µM; actives 0.064% (n = 360,000); AID 504884; in the data active means activity above about 50%, passing the limit was not always enough
Vc quorum ag = inducers of Vibrio cholerae quorum light production without autoinducers. V. cholerae BH1578 lux reporter, luminescence, 6 h. activation, % at 18.7 µM. actives 0.16% (n = 350,000); in the data active means activation mostly above about 9.7%, no sharp cut-off
FadD28 binding = blocks FadD28 binding to the bisubstrate probe. actives 0.22% (n = 360,000). inhibition, % at 12.5 µM. fluorescence polarization. AID 588549; in the data active means inhibition above about 8.5%, passing the limit was not always enough
TcdB inh = inhibitors of Clostridioides difficile toxin B glycohydrolase; TcdB glycohydrolase enzymatic assay, plate reader; P18177; inhibition, % at 9.99 µM; actives 0.24% (n = 350,000); in the data active means inhibition above about 10%
Mtb BioA inh = blocks M. tuberculosis BioA enzyme activity; purified M. tuberculosis BioA enzyme, plate reader; inhibition, % at 9.99 µM; actives 0.096% (n = 360,000); AID 602481; in the data active means inhibition above about 40%
The depositor's hits bear a star; i = inactive; x = not tested or not shown; + = active, no number. A selection: hits, their analogues and other compounds. The true share with any hit is near 0.58%.

SMILES	Y pestis TopoI	Vc quorum ag	FadD28 binding	TcdB inh	Mtb BioA inh
CN(C)c1ccc(C(=O)OCC#CCSc2nnc(-c3cccc4ccccc34)o2)cc1	-9.5	i	-1.1	13.5*	-0.8
O=c1cc(Nc2ccc3c(c2)OCCO3)[nH]c(=O)n1C1CCCCC1	9.5	i	15.1*	-0.4	-1.2
CSc1nsc2nc(=O)c(/C=C3\C=Nc4ccccc43)c(N)n12	-7.5	-0.7	14.3*	-1.4	-1.0
CC(C)CC#Cc1ccc2c(c1)O[C@@H](CN(C)Cc1cccnc1)[C@@H](C)CN([C@@H](C)CO)S2(=O)=O	x	x	x	1.7	2.7
CCC(=O)N1[C@H](C(=O)N2CCc3ccccc3C2)[C@@H](CO)[C@@H]2Cn3c(cccc3=O)[C@@H]21	x	x	x	1.1	0.9
C[C@H]1CN([C@@H](C)CO)C(=O)c2cccc(NC(=O)c3ccc(-c4nccs4)cc3)c2O[C@H]1CN(C)S(=O)(=O)c1ccc(Cl)cc1	x	x	x	-1.1	-1.2
CCCCCOc1ccc(C2C(C(=O)c3ccc(C)o3)=C(O)C(=O)N2c2cc(C)on2)cc1 (stereo not given)	87.9*	-0.5	-6.0	1.3	-2.7
O=C(C[C@@H]1C=C[C@H](NC(=O)CN2CCOCC2)[C@@H](CO)O1)NCCc1ccncc1	x	x	x	-0.2	x
CCC(=O)N1[C@@H]2Cn3c(ccc(-c4ccncc4)c3=O)[C@H]1[C@@H](C(=O)NC1Cc3ccccc3C1)[C@@H]2CO	x	x	x	-0.9	-2.6
COc1ccc(CN(C)C[C@H]2OCCCC[C@@H](C)Oc3ccc(NS(=O)(=O)c4cccs4)cc3C(=O)N([C@@H](C)CO)C[C@H]2C)cc1	x	x	x	-0.1	1.4
Cc1cccn2c(=O)nc(SCC(=O)c3ccc(Cl)cc3)nc12	2.4	89.3*	-0.7	-0.4	6.5
CCCNC(=O)Nc1ccc2c(c1)C(=O)N(C)[C@H]1CC[C@H](CC(=O)NC3CCC3)O[C@@H]1CO2	x	x	x	14.4*	0.9
COc1cc(/C=N/NC(=O)Cn2nnc3ccccc32)ccc1O	-6.0	-0.3	-2.0	12.3*	x
c1ccc2oc(-c3[nH]ncc3CN(Cc3ccncc3)CC3CCCO3)cc2c1 (stereo not given)	-0.2	-0.1	-3.4	1.3	0.2
C[C@@H]1CCCCO[C@@H](CN(C)C)[C@H](C)CN([C@H](C)CO)C(=O)c2cc(NC(=O)CCC(F)(F)F)ccc2O1	x	x	x	0.4	0.1
Cn1c(=O)[nH]c(=O)c2c1[nH]c(=S)n2Cc1ccc(Cl)cc1	2.2	-1.4	-2.8	13.8*	-3.7
Cn1c(=O)[nH]c(=O)c2c1nc(N1CCCCCC1)n2Cc1cccc2ccccc12	63.4*	-1.1	-1.1	x	x
Oc1cc(O)cc(/C=C/c2ccc(O)c(O)c2)c1	-18.3	i	3.3	10.3*	-1.9
COCC(=O)N1CC2(C1)CN(Cc1cc(F)ccc1F)[C@H](CO)c1[nH]c3cc(OC)ccc3c12	x	x	x	0.2	x
O=C(CC1CC1)N1CC(=O)N2[C@@H](CO)[C@H](c3ccc(C#Cc4ccccc4)cc3)[C@@H]2C1	x	x	x	0.4	x
C[C@H]1CCCCO[C@@H](CN(C)C(=O)NC2CCCCC2)[C@@H](C)CN([C@@H](C)CO)C(=O)c2cc(NC(=O)c3ccccc3)ccc2O1	x	x	x	x	-2.3
O=S(=O)(c1ccc(Nc2ccc(-c3ccc4c(c3)OCCO4)nn2)cc1)N1CCCC1	3.0	i	11.4*	0.5	-0.3
Cc1[nH]n(-c2ncc(-c3ccccc3)s2)c(=O)c1C(c1ccc(Cl)cc1)C(C#N)C#N (stereo not given)	-9.5	-0.2	8.6*	2.1	x
COc1cc(/C=C(/NC(=O)c2ccccc2)C(=O)Nc2ccc(O)cc2)c([N+](=O)[O-])cc1OC	-12.7	-0.7	-2.5	13.2*	x
C[C@H](CO)N1C[C@H](C)[C@@H](CN(C)C(=O)Nc2ccc(C(F)(F)F)cc2)Oc2c(cccc2N(C)C)C1=O	20.8	i	4.9	14.1*	1.5
SMILES	Y pestis TopoI	Vc quorum ag	FadD28 binding	TcdB inh	Mtb BioA inh
Cc1ccc(S(=O)(=O)Oc2cccc(/C=N/Nc3ccc(C(=O)O)cc3)c2)cc1	-3.6	-0.4	30.1*	11.1*	17.3
CO[C@H]1CN(C)C(=O)c2cc(NS(=O)(=O)CC(F)(F)F)ccc2OC[C@H](C)N(Cc2cccnc2)C[C@@H]1C	x	x	x	-0.9	1.5
O=C(N/N=C/C(Cl)=C/c1ccccc1)c1cnccn1	-9.8	-0.9	0.6	x	22.3
O=C(NNc1ccc(-c2csnn2)cc1)c1ccccc1C(F)(F)F	-3.3	-0.4	-2.8	12.5*	8.1
O=C(NCc1ccc(F)cc1)C(Cc1ccccc1)NS(=O)(=O)c1cccs1 (stereo not given)	6.0	i	24.6*	2.2	-1.1
COc1cccc(S(=O)(=O)N[C@@H]2CC[C@@H](CCNC(=O)Cc3ccncc3)O[C@@H]2CO)c1	x	x	x	-0.1	-1.3
Nc1c(C(=O)NCC2CCCO2)sc2nc3c(c(-c4ccco4)c12)CC/C3=C\c1ccco1 (stereo not given)	2.2	-0.1	13.8*	0.4	-1.0
CN1c2ccc(-c3ccccc3)cc2[C@H]2[C@H](CCN2C(=O)c2cccc(F)c2)[C@H]1CO	x	x	x	-0.9	16.6
COCC#Cc1ccc2c(c1)O[C@@H](CN(C)C(=O)CC1CC1)[C@H](C)CN([C@@H](C)CO)S2(=O)=O	x	x	x	12.7*	-0.6
COC(=O)CC1C(=O)NCCN1C(=O)c1ccc(S(=O)(=O)N2CCOCC2)cc1 (stereo not given)	0.3	1.1	14.0*	-2.3	-1.9
CC(C)c1ccc(/C=N/Nc2ccc(C(=O)O)cc2)cc1	-8.4	1.6	0.9	-0.7	x

Assay outcomes deposited in PubChem BioAssay by Broad Institute.
